Where “and” joins values, the source holds several entries; their conditions need not be identical. Equal entries are not always repeated. About 6,800 (1%) of roughly 650,000 compounds were called active. No stated cut-off is given here; in the data, active means activation above about 4.9%; inactive means the rest. The list comes from a sample in which actives are over-represented; it also holds similar structures and randomly drawn compounds. The source holds several records for some structures; these can differ, active in one and inactive in another.

Chain of G-protein coupled receptor 151 (Homo sapiens) (Q8TDV0 whole entry, looked up): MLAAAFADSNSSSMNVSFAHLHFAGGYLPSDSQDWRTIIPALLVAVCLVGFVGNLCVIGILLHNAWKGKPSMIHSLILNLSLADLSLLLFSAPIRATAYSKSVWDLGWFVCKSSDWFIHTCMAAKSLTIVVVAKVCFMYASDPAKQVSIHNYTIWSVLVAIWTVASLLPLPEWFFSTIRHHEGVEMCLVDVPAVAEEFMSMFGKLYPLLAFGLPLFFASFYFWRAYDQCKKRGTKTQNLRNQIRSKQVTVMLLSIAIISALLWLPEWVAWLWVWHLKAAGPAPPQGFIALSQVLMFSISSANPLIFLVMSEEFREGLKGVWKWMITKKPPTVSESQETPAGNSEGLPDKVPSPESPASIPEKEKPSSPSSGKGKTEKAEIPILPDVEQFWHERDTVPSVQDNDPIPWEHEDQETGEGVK

The experiment has as its target G-protein coupled receptor 151 (Homo sapiens) (UniProt Q8TDV0). The experiment can be described thus: activators of human GPR151, primary screen, cell-based, PathHunter beta-arrestin, luminescence (AID 1508602).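 Further: 0% = median of compound wells and 100% = cells with positive control.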 As to conditions: PathHunter beta-arrestin GPR151 cells, at 11.2 µM, stronger effect = higher value.
On to `COc1ccccc1/C=C(/C#N)c1nc2ccccc2[nH]1`, for which the activation is -0.79% (inactive).
As to `COc1ccc(NC(=S)NC(=O)c2ccc([N+](=O)[O-])cc2)c(OC)c1`, the activation is 3.1% (inactive).
For the compound `COc1ccc(N/C=C(/C#N)c2nc(-c3ccc(F)cc3)cs2)c(OC)c1`, the activation is 1.79% (inactive).
Then `CC(C)C[C@@H]1NC(=O)[C@@H]2C[C@H](NCc3cn(C)nc3-c3ccccc3)CN2C1=O`, with 2.5% (inactive).
In the case of `CC(C)C(=O)NC(=S)Nc1ccccc1F`, the activation is 6.35% (active).
In the case of `CC(NC(=O)Cc1ccc(-c2ccccc2)cc1)c1nc(-c2cccnc2)n[nH]1` (configuration not stated), the activation was -0.113% (inactive).
Turning to `O=C1NC2(CCCC2)C(=O)N1Cc1nnc(-c2ccccc2Br)o1`, the activation is 0.439% (inactive).
Then `CCOc1ccc2c(c1)=C/C(=C\c1[nH]c(=S)[nH]c1O)C(=O)N=2`, with -0.225% (inactive); and `O=C(Cn1c(NCCCO)nc2ccccc21)c1ccccc1`, with -1.59% (inactive); and `O=C(CCN1CCN(C/C=C/c2ccccc2)CC1)Nc1ccc(Br)cc1`, with 1.05% (inactive).
Take `COc1ccccc1C1C(C(=O)Nc2ccc(F)cc2)=C(C)Nc2nc(CCCO)nn21` (configuration not stated): the activation was -0.0995% (inactive).
Next, `COc1cc(CO)cc(Cl)c1OCc1ccccc1`: 0.149% (inactive).
Regarding `COc1ccc(-c2cc(N)n(S(=O)(=O)c3ccc([N+](=O)[O-])cc3)n2)c(OC)c1`, the activation was -0.106% (inactive).
Take `COc1cccc(/C=C(/C#N)C(=O)Nc2ccc(F)cc2)c1O`: the activation is 0.228% (inactive).
Next, `CCOc1ccc(C2=C(C(=O)CC)Sc3nnc(CC)n3N2C(=O)CC)cc1`: -0.342% (inactive); `CC1CCN(CC(=O)Nc2ccccc2Cl)CC1`: 20.2% (active).
Next, `O=C(NCCc1ccccc1)c1ccc2c(c1)NC(=O)C(CS(=O)(=O)Cc1cccc(F)c1)N2` (configuration not stated): -0.907% (inactive); `Cc1cccc(NC(=O)CCn2c(=O)oc3ccccc32)c1`: -0.466% (inactive); `CCOC(=O)N1CCC(N2CCC(CO)(CCOc3ccccc3)CC2)CC1`: 0.442% (inactive).
As to `COc1cccc(CNC(=O)Cn2c(=O)oc3ccccc32)c1`, the activation is -1.36% (inactive).
Next, `COc1ccc(C2CC(c3ccccc3)n3ncnc3N2)cc1` (configuration not stated): -0.25% (inactive).
Next, `CCC(=O)Nc1cccc(Nc2nc(Cl)nc(Nc3cccc(NC(=O)CC)c3)n2)c1`: 0.686% (inactive); `COc1cc(C2C(C#N)=C(N)Oc3c2c(C)nn3-c2ccccc2)ccc1OCC#N` (configuration not stated): 0.152% (inactive); `O=C(Nc1ccc2oc(-c3cccc(I)c3)nc2c1)c1cc(Br)ccc1Cl`: -0.461% (inactive).
With `O=C1CC[C@@H](CN(Cc2ccccn2)Cc2nc(-c3ccc4c(c3)OCO4)no2)N1`, the activation is -0.5% (inactive).
Turning to `COC(=O)/C=C1/C(=O)Nc2ccccc21`, the activation was -0.452% (inactive).
With `CSc1ncc(C(=O)NCCc2c[nH]c3ccccc23)c(C)n1`, the activation was 4.98% (active).
`CCOc1ccc(NC(=O)NC(=O)N(C)S(C)(=O)=O)cc1`: the activation was -0.0562% (inactive).
For `Cc1cc2c(c(=O)o1)C(c1cccc(OCc3c(F)cccc3Cl)c1)C(C#N)=C(N)O2` (configuration not stated), the activation was 1.06% (inactive).
For `CC(=O)C1=C(O)C(=O)N(CC#N)C1c1ccc(F)cc1` (configuration not stated), the activation is -0.438% (inactive).
In the case of `COc1cccc(NC(=O)N2CCc3nc(-c4ccncc4)nc(N4CCCCC4)c3C2)c1`, the activation is -2.11% (inactive).
As for `Cc1cnc(CNC(=O)c2ccc3cncc(-c4cc5ccccc5o4)c3n2)cn1`, the activation is -1.58% (inactive).
Regarding `CCCC1CCC(c2ccc(-c3ccc(CC)cn3)cc2F)CC1` (configuration not stated), the activation is 3.24% (inactive).
For the compound `O=C(Nc1ccc2c(c1)C(=O)Nc1cc(Cl)ccc1O2)c1cccc(F)c1`, the activation was -0.172% (inactive).
As for `CCC[C@@H]1NC(=O)[C@@H]2C[C@H](NCc3nc(-c4ccc(F)cc4)cs3)CN2C1=O`, the activation was 5.66% (active).
Turning to `CCOC(=O)C1=C(C)N(c2ccc(C)cc2)C(=O)/C1=C\c1ccc(OC)cc1`, the activation is -0.542% (inactive).
For `CCCCn1c(N)c(N(CC(C)C)C(=O)CCC(=O)O)c(=O)[nH]c1=O`, the activation is -0.868% (inactive).
Regarding `Cc1ccc(C2(C)NC(=O)N(CC(=O)c3ccc(Br)s3)C2=O)cc1` (configuration not stated), the activation is 1.11% (inactive).
On to `C=CCn1c2ccccc2c2nnc(SCc3[nH]c(=O)[nH]c3C(=O)CCCCC(=O)OCC)nc21`, for which the activation is 9.28% (active).
`COc1cc(CN(C(=O)c2cncs2)C2CCCC2)cc(OC)c1OCC1CCCO1` (configuration not stated): the activation was -1.02% (inactive).
As to `COc1ccc(NC(=S)NCc2cc(C)n(C)n2)cc1OC`, the activation is 2.25% (inactive).
For `CCOc1cc(C2C3=C(CCCC3=O)NC3=C2C(=O)CCC3)cc(Br)c1OCC`, the activation was 5.4% (active).
Next, `CCCN1C(=O)c2ccc(C(=O)Nc3ccc(O)cc3C(=O)O)cc2C1=O`: -4.67% (inactive); `C[C@@H](c1ccccc1)N1C(=O)[C@H]2[C@H]3[C@H](O)C=CC(=O)[C@@H]3CC[C@H]2C1=O`: -1.71% (inactive); `O=C(NC1CCCCC1N1C(=O)CSC1=O)c1ccccc1F` (configuration not stated): 0.048% (inactive).
Then `CC(=O)OCc1cn(-c2nonc2N)nn1`, with 2.37% (inactive); and `O=C(CN1C(=O)c2ccccc2C1=O)NC(c1ccccc1)c1ccc(Br)cc1` (configuration not stated), with 5.23% (active).
With `COc1ccc(CCN(C(C)=O)C2CC(=O)N(c3ccc(Cl)cc3)C2=O)cc1` (configuration not stated), the activation was 2.31% (inactive).
As for `COc1cc(Nc2ccnc(Nc3ccc(N4CCOCC4)cc3)n2)cc(OC)c1OC`, the activation is 5.76% (active).
Next, `CNC(=O)C(=O)NCCc1ccccc1`: 2.61% (inactive).
As to `Cc1cc(C)cc(NC(=O)C(CC(C)C)NS(=O)(=O)c2ccc3c(c2)oc(=O)n3C)c1` (configuration not stated), the activation is 3.86% (inactive).
As for `Cc1cccc(OCCN2CCNCC2)c1C`, the activation was 0.825% (inactive).
In the case of `CC(=O)c1cccc(-c2nc(NCCOc3ccccc3)c3ncn(-c4ccccc4)c3n2)c1`, the activation was 0.401% (inactive).
`O=C1CC(N2CCN(Cc3ccccc3)CC2)C(=O)N1c1ccccc1F` (configuration not stated): the activation was -0.408% (inactive).
Then `CCc1ccc(-c2nc(CSCC(=O)NC(C)(C)C)c(C)o2)cc1`, with -0.321% (inactive); and `CC(C)(C)NC(=O)C1CC(c2ccccc2Cl)=NO1` (configuration not stated), with 1.12% (inactive).
Then `Cc1ccc(Cl)cc1NC(=O)CSc1nnc(-c2ccc(N)cc2)n1C`, with 0.746% (inactive); and `CN(Cc1ccccc1)C(=O)c1nc2ccc(-c3cn[nH]c3)cc2s1`, with 5.86% (active).
As to `COc1ccccc1N1CCN(C(=O)c2cc(-c3ccc(Cl)c(Cl)c3)nc3ccccc23)CC1`, the activation was -0.435% (inactive).
As for `O=C(Nc1ccc(N2CCCCC2)c(Cl)c1)c1ccc([N+](=O)[O-])o1`, the activation is 1.67% (inactive).
Turning to `Cc1cccc(Nc2nnc(SCC(=O)N3CCCC3=O)s2)c1C`, the activation was -1.1% (inactive).
Then `Cc1ccc(CNC(=O)CN(C)S(=O)(=O)c2ccccc2)cc1`, with -0.21% (inactive).
For the compound `Cn1c(=O)c2c(nc(SCC(=O)O)n2Cc2ccc(F)cc2)n(C)c1=O`, the activation was 8.98% (active).
In the case of `Cc1ccc2nc(SCc3ccccc3)nc(=O)n2c1`, the activation is 1.52% (inactive).
Next, `CC1=C(C(N)=O)C(c2ccc(F)cc2)n2nc(CCCO)nc2N1` (configuration not stated): 0.25% (inactive); `COc1cc2nc(-c3ccc(N4CCOCC4)nc3)nc(Nc3ccc(NC(C)=O)cc3)c2cc1OC`: 0.834% (inactive).
Next, `O=C(Cn1nnc2ccccc21)N/N=C/c1cccnc1`: 0.99% (inactive).
`Cc1ccccc1NC(=O)CSc1nnc(NC(=O)CCc2ccccc2)s1`: the activation was -0.763% (inactive).
For `O=C(c1cn[nH]c1-c1ccc([N+](=O)[O-])cc1)N1CCOCC1`, the activation is -0.121% (inactive).
Take `CC(C)N(CCNC(=O)c1cccc(-c2cccs2)n1)C(C)C`: the activation was -1.28% (inactive).
Next, `CN1CCN(c2ccc(-c3nc4ccc(C(=O)NCc5nc6ccccc6[nH]5)cc4s3)cc2)CC1`: 7.98% (active); `O=C(Nc1ccc2cn[nH]c2c1)c1ccc(F)cc1F`: -2.11% (inactive); `CC(C)[C@H](O)C(=O)N1CCC(C(=O)Nc2ccc3[nH]ncc3c2)CC1`: -0.359% (inactive).
For `Cc1c(C(=O)Nc2nnc(C3CC3)s2)oc2ccc(Br)cc12`, the activation was -0.544% (inactive).
Take `CCOC(=O)C1=CN(Cc2ccc(Cl)cc2)C=C(C(=O)OCC)C1c1cc(Br)c(O)c(OC)c1`: the activation is 3.19% (inactive).
In the case of `COCCCNC(=O)c1nnc(-c2ccccc2)o1`, the activation is -0.472% (inactive).
Consider `COc1ccc(CCNc2cc(C)nc(NCc3ccc4c(c3)OCO4)n2)cc1`, for which the activation was -0.591% (inactive).
In the case of `CC1=NN(c2cccc(Cl)c2)C(=O)/C1=C\c1ccc(F)cc1`, the activation is -0.302% (inactive).
For the compound `CCc1nn(CCCN2CCN(c3cccc(Cl)c3)CC2)c(=O)n1CCOc1ccccc1`, the activation was 5.41% (active) and -0.0264% (inactive) and -0.848% (inactive).
On to `CN1CC(=O)N2CCN(C(=O)OCc3ccccc3)C[C@@H]2C1=O`, for which the activation is 5.14% (active).
Turning to `CCC(C(=O)N1CCN(C)CC1)n1c(C)c2cnn(-c3ccccc3)c(=O)c2c1C` (configuration not stated), the activation is -1.42% (inactive).
Take `Cc1ncc(CO)c(/C=N/NC(=O)c2cc3c(s2)CCC(C)C3)c1O` (configuration not stated): the activation is -0.38% (inactive).
`CCOc1ccc(NC(=O)COc2cccc(C)c2C)cc1`: the activation was 5.81% (active).
For `CCOc1cc2c(cc1OCC)C(c1cc(F)c(F)c(F)c1)NCC2` (configuration not stated), the activation was -0.242% (inactive).
Consider `O=C1CCC(CCNCCOc2ccc(F)cc2)N1CCc1ccccc1` (configuration not stated), for which the activation was -0.404% (inactive).
For `O=S(=O)(c1ccc(F)cc1)N1CCN(CCCc2ccccc2)CC1`, the activation is 5.43% (active).
Consider `CCN(CC)C1CCN(C(=O)c2cc(COc3ccc4ncccc4c3)on2)C1` (configuration not stated), for which the activation is 5.71% (active).
For `Nc1nc(NC(=O)/C=C/c2ccc(F)cc2)nn1-c1ccccc1`, the activation is 10.7% (active).
As for `CCCCN(C)CCCN(Cc1ccco1)C(=S)Nc1ccc(Cl)c(C)c1`, the activation was -0.264% (inactive).
On to `Cc1cc(N2CCOCC2)ccc1C=C1C(=O)c2ccccc2C1=O`, for which the activation was 5.28% (active).
Then `COc1ccc(N2C(=O)C(=O)/C(=C(/O)c3ccccc3)C2c2ccc(Cl)cc2)cc1` (configuration not stated), with -0.225% (inactive); and `CCN(CC)S(=O)(=O)c1ccc(N2CCCC2)c(C(=O)O)c1`, with 1.07% (inactive).
